Several values for one entry are separate records, joined by “and”; a condition that tells them apart may be missing. Equal entries are not always repeated. Inconclusive results are not listed. Activity calls are given as the source filed them. Unless noted, calls come from the whole dose curve; as a rule, active = well fitted curve in the direction sought with a large enough effect; inconclusive = small, poorly fitted or top-dose-only effect, or another doubt; inactive = no such curve, though single readings can be large; an effect the other way counts as inactive or inconclusive.

These results are taken from PubChem BioAssay (NCATS).

Assay [1] has as its target Alpha-galactosidase A (Homo sapiens) (UniProt P06280). As to the kind of experiment: Counterscreen for Glucocerebrosidase Inhibitors: qHTS Assay for Human alpha-Galactosidase at pH 4.5 (AID 992). Note: 0% is about no effect. The method, boiled down:
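Read-out is 4-methylumbelliferone fluorescence (365 nm excitation, 440 nm emission) after a pH 10 NaOH/glycine stop. Reactions held 2 nM enzyme and 80 uM substrate at pH 4.5 for 20 min at room temperature.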

Assay [2] has as its target alpha-glucosidase (Oryza sativa, rice) (UniProt Q653V4). As to the kind of experiment: Counterscreen for Glucocerebrosidase Inhibitors: qHTS Assay for Rice alpha-Glucosidase at pH 5.0 (AID 997).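 Note: 0% = full activity with enzyme and -100% = basal without enzyme.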 The method, boiled down:
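Rice alpha-glucosidase (4 nM final) with 400 uM 4-methylumbelliferyl-alpha-D-glucopyranoside in citrate buffer pH 5.0, 20 min at room temperature, stopped at pH 10; fluorescence 365/440 nm, compounds 0.7 nM–77 uM, AC50 from Hill fits.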

In assay [3] the target is Alpha-galactosidase (Coffea arabica) (UniProt Q42656). As to the kind of experiment: Counterscreen for Glucocerebrosidase Inhibitors: qHTS Assay for Coffee Bean alpha-Galactosidase at pH 5.9 (AID 998).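 Note: plate controls were uninhibited enzyme for no effect and no-enzyme basal signal for full effect.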 The method, boiled down:
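Green coffee bean enzyme (2 nM final) was incubated with compounds (0.7 nM–77 uM) and 4-methylumbelliferyl alpha-D-galactopyranoside (80 uM) in citrate buffer pH 5.9, 20 min at room temperature. High-pH stop; fluorescence 365/440 nm; AC50 from Hill fits.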

The nature of assay [4]: qHTS Assay for Lipid Storage Modulators (AID 1519; calls by dose curve; for activity change, negative = inhibition: % is set by controls: 0 for no effect and ±100 for the full control effect). The note with it: Drosophila S3 cells, BODIPY lipid droplet/cell ratio, laser cytometry, cells loaded with oleic acid. An outline of the steps:
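Cells seeded at 5,000 per well were treated with compounds over a concentration series and loaded with oleic acid (400 uM, as added). Lipid droplet fluorescence (488 nm excitation, 500-530 nm channel) was read by laser-scanning cytometry and normalized to 20 uM Triacsin C.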

In assay [5] the target is DNA repair nuclease/redox regulator APEX1 (Homo sapiens) (UniProt P27695). As to the kind of experiment: qHTS Validation Assay for Inhibitors of the Human Apurinic/apyrimidinic Endonuclease 1 (APE1) (AID 1705;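 note: TAMRA fluorescence gain over two minutes as APE1 cuts a quenched THF abasic duplex; % is set by controls: 0 for no effect and ±100 for the full control effect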). The method, boiled down: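 Substrate: 50 nM final fluorophore/quencher THF-abasic duplex. Enzyme preincubated with compounds 15 min, RT. Progress derived from fluorescence difference, third minus first kinetic read.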

A short description of assay [6]: Counterscreen for APE1 Inhibitors: Fluorescent Dye Displacement Validation Assay (AID 1707).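 Note: plate controls were ThO with dsDNA and no compound for no effect and ThO without dsDNA for full effect.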 The method, boiled down:
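ThO 250 nM + dsDNA 50 nM (THF abasic site, 5'-TAMRA), Tris-HCl pH7.5/50mM NaCl/2 mM MgCl2/0.01% Tween-20; compounds pin-transferred; ex 480/em 540 nm endpoint. Neutral = no compound; no-DNA ThO wells = negative control.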

A short description of assay [7]: qHTS for differential inhibitors of proliferation of Plasmodium falciparum line 7G8 (AID 1815).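 For activity change, negative = inhibition: plate controls were vehicle wells for no effect and reference inhibitor wells for full effect.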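 Note: parasite growth measured after three days of incubation.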 Note: potency is the fitted concentration of half-maximal effect.
A short description of assay [8]: qHTS for differential inhibitors of proliferation of Plasmodium falciparum line GB4 (AID 1816).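 For activity change, negative = inhibition: 0% = vehicle DMSO and -100% = reference inhibitor.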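 Note: parasite growth measured after 72 h incubation.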 Note: potency is the fitted concentration of half-maximal effect. The note with it: Potency: Plasmodium falciparum GB4 proliferation inhibition.
Assay [9] in a line: qHTS for differential inhibitors of proliferation of Plasmodium falciparum line 3D7 (AID 1876). Note: potency is the fitted concentration of half-maximal effect.
Assay [10] in a line: qHTS for differential inhibitors of proliferation of Plasmodium falciparum line D10 (AID 1877).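 For activity change, negative = inhibition: plate controls were vehicle wells for no effect and reference inhibitor wells for full effect.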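 Note: parasites grown with compound for 72 h before DNA staining.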 Note: potency is the fitted concentration of half-maximal effect.
Assay [11] in a line: qHTS for differential inhibitors of proliferation of Plasmodium falciparum line Dd2 (AID 1882).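 For activity change, negative = inhibition: compound exposure of 72 h on infected erythrocytes; plate controls were DMSO vehicle for no effect and 0.29 µM artemisinin for full effect.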 Note: nearly all actives have a fitted effect of over 65% in size. Note: potency is the fitted concentration of half-maximal effect. The settings on record: Potency: Plasmodium falciparum Dd2 proliferation inhibition. The method, boiled down: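 SYBR Green I DNA fluorescence read-out, ex 485/em 535 nm. Signals were normalized to 0.29 uM artemisinin and DMSO wells, then corrected using vehicle-only plates flanking each stack. Parasite growth ran 72 h in erythrocytes before lysis.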

Assay [12] in a line: qHTS for differential inhibitors of proliferation of Plasmodium falciparum line W2 (AID 1883).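 For activity change, negative = inhibition: 0% = vehicle wells and -100% = control inhibitor wells.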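 Note: parasites grown with compound for 72 h before lysis and staining.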 Note: potency is the fitted concentration of half-maximal effect. The note with it: Potency: Plasmodium falciparum W2 proliferation inhibition.
Assay [13] is described as follows: qHTS for differential inhibitors of proliferation of Plasmodium falciparum line HB3 (AID 1886).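 For activity change, negative = inhibition: plate controls were vehicle for no effect and reference inhibitor for full effect.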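 Note: parasites grown with compound for 72 h before SYBR Green readout.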 Note: potency is the fitted concentration of half-maximal effect. The settings on record: Potency: Plasmodium falciparum HB3 proliferation inhibition.
Assay [14] in a line: Cell Viability - LYMP2-024 (AID 988).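 Note: plate controls were DMSO only for no effect and 92 µM tetraoctylammonium bromide for full effect; nearly all actives have a fitted effect of over 60% in size.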 An outline of the steps:
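Human lymphoblastoid cells (2500/well) in complete medium were preincubated 5 hr at 37 C, then exposed to compounds for 24 hr at 37 C. Intracellular ATP was read by CellTiter-Glo luminescence; AC50 from Hill-equation fits of concentration-response data.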

Assay [15] in a line: Cell Viability - LYMP2-026 (AID 989). Note: % is set by controls: 0 for no effect and ±100 for the full control effect; nearly all actives have a fitted effect of over 50% in size. An outline of the steps:
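Human lymphoblastoid cells (2500/well) in complete medium were preincubated 5 hr at 37 C, then exposed to compounds for 24 hr at 37 C. Cellular ATP was read by CellTiter-Glo luminescence; AC50 from Hill-equation fits of concentration-response data.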

The nature of assay [16]: Cell Viability - LYMP1-002 - Assay at 24 hr (AID 993). Note: % is set by controls: 0 for no effect and ±100 for the full control effect. An outline of the steps:
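Human lymphoblastoid LYMP1-002 cells, 2500/well in complete medium, were treated with compounds for 24 h at 37 C; intracellular ATP was read by CellTiter-Glo luminescence. AC50 values came from Hill-equation fits of qHTS concentration-response data.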

The nature of assay [17]: Cell Viability - LYMP1-002 - Assay at 40 hr (AID 994).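 Note: 0% = DMSO only and full inhibition = 92 µM tetraoctylammonium bromide; nearly all actives have a fitted effect of over 60% in size.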 The method, boiled down: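 Human lymphoblastoid cells, 2500/well in complete medium, were preincubated 5 hr at 37 C, then exposed to compounds for 40 hr at 37 C. Intracellular ATP was read by CellTiter-Glo luminescence after 30 min at room temperature; AC50 from Hill-equation fits.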
The nature of assay [18]: Validation of Assay for Modulators of Lamin A Splicing (AID 1459; active = well fitted curve in the direction sought with a large enough effect in the signal ratio; the % refers to the signal ratio;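 note: cells exposed to compound for two days before reading; 0% is about no effect; ratio rise marks activators and ratio drop marks inhibitors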). An outline of the steps: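 Dual-reporter HeLa S3 line (lamin A-EGFP minigene, DsRed2) treated with compounds 48 hrs, 0.5% DMSO final. Endpoint: EGFP/DsRed2 total intensity ratio from laser-scanning microplate cytometry.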
The target of assay [19] is Endonuclease 4 (Escherichia coli (strain K12)) (UniProt P0A6C1). As to the kind of experiment: Counterscreen for APE1 Inhibitors: qHTS Validation Assay for Inhibitors of Endonuclease IV (AID 1708). Note: % is set by controls: 0 for no effect and ±100 for the full control effect. An outline of the steps:
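2 nM enzyme was preincubated with compounds for 15 min at room temperature in 50 mM Tris-HCl pH 7.5, 50 mM NaCl, 2 mM MgCl2, 1 mM DTT, 0.01% Tween-20. 50 nM THF-abasic TAMRA/BHQ-2 duplex substrate started the reaction.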

The nature of assay [20]: qHTS Assay for Modulators of Human Peripheral Myelin Protein 22 (PMP22) Expression/Activity (AID 1967; active = well fitted curve in the direction sought with a large enough effect in the signal ratio; the % refers to the signal ratio;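 note: 0% = untreated cells and 100% end not stated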). The method, boiled down:
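Engineered MSC80 cells, Pmp22-promoter green and EF-alpha red luciferase reporters; 24h compound treatment at 37 °C. Concentration-response fits on green, red and ratio signals, each overlap-corrected, with %Activity normalized to untreated wells.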

[21] abbreviates: measured here: cell count channel max response.
Where [22] appears, read: measured here: lipid channel max response.

Chain of Alpha-galactosidase (Coffea arabica) (Q42656 whole entry, looked up): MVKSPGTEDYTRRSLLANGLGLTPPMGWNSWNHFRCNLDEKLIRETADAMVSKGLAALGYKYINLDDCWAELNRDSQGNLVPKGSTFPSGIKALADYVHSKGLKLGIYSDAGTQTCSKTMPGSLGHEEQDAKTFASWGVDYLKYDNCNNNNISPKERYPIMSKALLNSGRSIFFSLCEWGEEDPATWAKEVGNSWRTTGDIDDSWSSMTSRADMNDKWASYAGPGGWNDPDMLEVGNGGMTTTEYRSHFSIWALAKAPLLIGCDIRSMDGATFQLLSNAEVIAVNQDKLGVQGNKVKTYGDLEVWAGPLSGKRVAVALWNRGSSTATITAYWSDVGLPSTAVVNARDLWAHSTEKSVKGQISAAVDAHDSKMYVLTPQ
Chain of DNA repair nuclease/redox regulator APEX1 (Homo sapiens) (P27695 whole entry, looked up): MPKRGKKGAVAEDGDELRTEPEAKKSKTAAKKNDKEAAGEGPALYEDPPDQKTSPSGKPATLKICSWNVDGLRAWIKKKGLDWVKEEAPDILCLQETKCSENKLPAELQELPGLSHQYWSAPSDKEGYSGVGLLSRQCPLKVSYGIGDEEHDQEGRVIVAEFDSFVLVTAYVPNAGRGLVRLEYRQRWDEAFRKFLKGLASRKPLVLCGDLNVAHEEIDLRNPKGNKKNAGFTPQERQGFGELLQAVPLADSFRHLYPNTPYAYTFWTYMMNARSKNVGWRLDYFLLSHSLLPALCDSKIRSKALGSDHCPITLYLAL
Chain of Alpha-galactosidase A (Homo sapiens) (P06280 whole entry, looked up): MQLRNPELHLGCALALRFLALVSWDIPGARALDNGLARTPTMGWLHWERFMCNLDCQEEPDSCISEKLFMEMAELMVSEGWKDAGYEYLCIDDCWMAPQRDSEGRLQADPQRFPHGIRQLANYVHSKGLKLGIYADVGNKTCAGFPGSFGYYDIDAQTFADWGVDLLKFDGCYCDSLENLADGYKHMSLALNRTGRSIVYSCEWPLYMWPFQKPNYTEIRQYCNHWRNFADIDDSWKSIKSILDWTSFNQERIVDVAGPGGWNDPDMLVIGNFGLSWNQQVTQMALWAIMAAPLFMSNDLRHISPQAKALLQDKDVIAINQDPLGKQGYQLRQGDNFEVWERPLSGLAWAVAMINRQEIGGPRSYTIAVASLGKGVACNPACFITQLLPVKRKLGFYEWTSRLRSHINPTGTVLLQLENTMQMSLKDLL

`O=c1[nH]oc2c1CCNC2`: the call in assay [1], in assay [2], in [3] and in assay [6] was inactive. The activity change, negative = inhibition in assay [4] (at 25.7 µM (top of the series)) is -3.52% (inactive); in assay [4] (at 57.5 µM (top of the series)), -0.0762% (inactive) and 5.91% (inactive). For the same compound, the max response was -6.88% and 7.61% and 14.4% in [4] (setting [21]); -10.1% and 10.3% and 21.9% in [4] (setting [22]). Also, the Potency result in [5], in [7], in assay [8], in assay [9], in assay [10] and in assay [11] was “inactive” in each case. The Potency entry in assay [12] and in assay [13] was “inactive” in each case.

As for `CC(=O)N1CCN(c2ccc(OC[C@H]3CO[C@](Cn4ccnc4)(c4ccc(Cl)cc4Cl)O3)cc2)CC1`, the outcome in assay [3] was inactive. The Potency in [7] was 11.2 µM (active); in assay [8], 7.94 µM (active); in assay [9], 7.08 µM (active); in [10] it was 10 µM (active); in assay [11], 7.94 µM (active); in assay [12], 7.08 µM (active). The Potency in assay [13] is 11.2 µM (active).

In the case of `COP(=S)(OC)Oc1ccc(SC)c(C)c1`, the compound was called inactive in assay [14] and in [15]. Also, the Potency entry in [16] and in assay [17] was “inactive” throughout. The activity change, negative = inhibition in [4] (at 57.5 µM (top of the series)) is 5.63% (inactive). Besides, the max response in assay [4] (setting [21]) stood at 23%; in assay [4] (setting [22]) it was 29.4%.

On to `O=c1oc2ccccc2c(O)c1Cc1c(O)c2ccccc2oc1=O`, for which the activity change, negative = inhibition in assay [4] (at 25.7 µM (top of the series)) is 0.983% (inactive). In addition, the max response in [4] (setting [21]) is -11.3%; in assay [4] (setting [22]), -10.4%.

As to `CC(NC(C)(C)C)C(=O)c1cccc(Cl)c1` (stereo not given), the result in [18], in assay [6], in [19] and in [20] was inactive. Besides, in assay [4] (at 57.5 µM (top of the series)), the activity change, negative = inhibition is 9.02% (inactive) and 0.884% (inactive). The max response was 11.7% and -20.3% in assay [4] (setting [21]); 23.1% and -17.7% in [4] (setting [22]). In addition, the Potency result in assay [5], in assay [9], in assay [10] and in assay [13] was “inactive” throughout. Further, the Potency in assay [8] is 12.6 µM (active).

As for `O=C1c2ccccc2C(=O)c2ccccc21`, in [4] (at 57.5 µM (top of the series)), the activity change, negative = inhibition was 11.7% (inactive). In addition, the max response turned out to be 14.4% in assay [4] (setting [21]) and 29.4% in assay [4] (setting [22]).

With `CCC1(c2ccc(N)cc2)CCC(=O)NC1=O` (stereo not given), the call in assay [18], in assay [6] and in assay [19] was inactive. For the same compound, the Potency entry in assay [5], in [7], in assay [8], in assay [9], in [10] and in assay [11] was “inactive” throughout. Besides, the Potency result in assay [12] and in [13] was “inactive” in each case.

On to `Nc1ccccc1`, for which the call in assay [14] and in assay [15] was inactive. Besides, the Potency entry in assay [16] and in assay [17] was “inactive” in each case.

In the case of `CC[N+](CC)(CC)CCOc1cccc(OCC[N+](CC)(CC)CC)c1OCC[N+](CC)(CC)CC`, the compound was called inactive in assay [3] and in [19]. In assay [4] (at 25.7 µM (top of the series)), the activity change, negative = inhibition is 0.548% (inactive). The max response in [4] (setting [21]) is -4.51%; in assay [4] (setting [22]), -4.34%.

Consider `CNC(C)(C)Cc1ccccc1`, for which the figures for the activity change, negative = inhibition in assay [4] (at 25.7 µM (top of the series)) and in assay [4] (at 57.5 µM (top of the series)) were -3.38% (inactive) and 12% (inactive), respectively. For the same compound, the max response is -19% and 14.2% in assay [4] (setting [21]); -21.7% and 31.6% in assay [4] (setting [22]).

On to `CC(C)N(CCC(C(N)=O)(c1ccccc1)c1ccccn1)C(C)C` (stereo not given), for which the compound was classed as inactive in assay [18], in assay [6], in assay [19] and in [20]. Also, in assay [4] (at 57.5 µM (top of the series)), the activity change, negative = inhibition was 4.57% (inactive) and -1.93% (inactive) and 1.94% (inactive). For the same compound, the max response was 23.6% and -10.4% and -17.4% in assay [4] (setting [21]); 33.6% and -11% and -15.7% in assay [4] (setting [22]). Further, the Potency entry in assay [5], in assay [7], in assay [9], in assay [10], in assay [11] and in [13] was “inactive” each time. In addition, the Potency in [12] was 8.91 µM (active).

Turning to `CCC(C)(C)c1ccc(O)cc1`, the call in [14] and in assay [15] was inactive. For the same compound, the Potency entry in assay [16] and in [17] was “inactive” each time.

Take `CCC1(CC)C(=O)C=CNC1=O`: the values for the activity change, negative = inhibition in assay [4] (at 25.7 µM (top of the series)) and in assay [4] (at 57.5 µM (top of the series)) were -2.39% (inactive) and 5.04% (inactive), respectively. Also, the max response in [4] (setting [21]) was -5.28% and 19.1%; in assay [4] (setting [22]) it was -7.28% and 25.2%.
